Outcome and AC50 data for 56 molecules are collected here from PubChem BioAssay (EPA / NIEHS).

Records with an inconclusive call do not appear. Calls of active or inactive are those of the source. The calls were made as follows: active = hit-call score of the fitted dose curve at least 0.9, where 1 is the maximum; inconclusive = response in the unintended direction; inactive = score below 0.9.

For orientation: AC50 means the midpoint of the concentration-response curve, whichever way the signal moves.

Assay [1] in a line: ACEA_AR_agonist_AUC_viability: ACEA Biosciences xCELLigence Real-Time Cell Analysis on Androgen Receptor Agonism for Viability (AID 2283775).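 As to AC50: viability read 80 hours after compound addition.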 The essentials: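 Viability endpoint from xCELLigence impedance in 22Rv1 prostate cells at 80 h. Eight-point series, 100 uM maximum final.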
A short description of assay [2]: ACEA_AR_antagonist_AUC_viability: ACEA Biosciences xCELLigence Real-Time Cell Analysis on Androgen Receptor Antagonism for Viability (AID 2283776).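 Also: 22Rv1 human prostate cancer cells growing on impedance electrode plates; area under impedance growth curve at 80 h after dosing as viability; hits lower the growth signal relative to DMSO meaning cytotoxicity.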 The procedure, abridged:
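Real-time electrical impedance tracks 22Rv1 proliferation after continuous compound exposure (top 100 uM final, 1:4 steps, 8 concentrations). The 80 h area-under-curve serves as the cytotoxicity readout relative to DMSO.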

For assay [3], the target named is Luciferin 4-monooxygenase (Photinus pyralis) (UniProt P08659). The assay can be described thus: CCTE_Simmons_QuantiLum_inhib_2: CCTE's Firefly Luciferase Inhibition Assay, Simmons Lab (AID 2283767). The procedure, abridged: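 Cell-free QuantiLum luciferase, 5 ng/well; compounds 5 nM–87.5 uM final, 8 conc, 0.5% DMSO; 30 min, 37C, dark. Detection reagent (150 uM D-luciferin, 147 uM dATP, CoA, DTT, pH 7.8 final) injected per well, kinetic luminescence. Triplicate biological replicates.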
Sequence of Luciferin 4-monooxygenase (Photinus pyralis) (P08659 whole entry, looked up): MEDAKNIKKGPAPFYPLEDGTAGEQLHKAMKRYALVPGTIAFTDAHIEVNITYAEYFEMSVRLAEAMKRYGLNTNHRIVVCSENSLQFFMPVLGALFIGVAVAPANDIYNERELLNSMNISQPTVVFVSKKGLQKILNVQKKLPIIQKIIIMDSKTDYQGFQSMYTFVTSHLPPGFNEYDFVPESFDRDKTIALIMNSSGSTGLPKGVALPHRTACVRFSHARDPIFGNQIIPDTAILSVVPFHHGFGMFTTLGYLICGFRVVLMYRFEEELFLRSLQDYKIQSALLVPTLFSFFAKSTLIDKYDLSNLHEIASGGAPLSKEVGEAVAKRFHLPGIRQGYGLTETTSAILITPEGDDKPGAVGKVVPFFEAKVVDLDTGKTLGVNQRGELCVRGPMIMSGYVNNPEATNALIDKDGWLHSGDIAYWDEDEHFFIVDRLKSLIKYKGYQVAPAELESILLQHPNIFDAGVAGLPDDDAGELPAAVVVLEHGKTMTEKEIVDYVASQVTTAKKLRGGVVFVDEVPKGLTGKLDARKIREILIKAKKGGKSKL

In the case of `O=C1OC(=O)c2c(Cl)c(Cl)c(Cl)c(Cl)c21`, the outcome in assay [1] and in assay [2] was inactive. Consider `Nc1ccc(N)c2c1C(=O)c1ccccc1C2=O`, for which the AC50 in assay [1] is 9.05 µM (active); in assay [2], 12.7 µM (active). As for `Nc1ccccc1[N+](=O)[O-]`, in assay [1], the molecule was classed as inactive. For the molecule `C=C(C)[C@@H]1CC=C(C)C(=O)C1`, the molecule was classed as inactive in assay [1] and in assay [2]. In the case of `CCCCCCC(=O)c1ccccc1`, the molecule was classed as inactive in assay [1]. With `CCCCCCCCSCCO`, the molecule was classed as inactive in assay [1] and in assay [2]. Turning to `COS(=O)(=O)O`, the molecule was classed as inactive in assay [1] and in assay [2]. As to `CCCCCCCCCCCCN1CCCCCC1=O`, the molecule was classed as inactive in assay [1]. The same measure, in the same setting: the same measure for `CCCCCCC(C)(C)S`: “inactive”. Take `CC1CCC(C(C)C)C(O)C1` (configuration not stated): the result in assay [1] and in assay [2] was inactive.

For the molecule `C[C@H]1O[C@@H](O[C@H]2[C@@H](O)C[C@H](O[C@H]3[C@@H](O)C[C@H](O[C@H]4CC[C@@]5(C)[C@H](CC[C@@H]6[C@@H]5C[C@@H](O)[C@]5(C)[C@@H](C7=CC(=O)OC7)CC[C@]65O)C4)O[C@@H]3C)O[C@@H]2C)C[C@H](O)[C@@H]1O`, the concentration at half-maximal activity (AC50) in assay [1] is 0.00928 µM (active); in assay [2], 0.0148 µM (active). As to `CCC(=O)O[C@@H]1C[C@H]2CC[C@]1(C)C2(C)C`, the molecule was called inactive in assay [1]. As to `OCc1cccc(Oc2ccccc2)c1`, the call in assay [1] and in assay [2] was inactive. Consider `CC1(C)C(=O)N(Cl)C(=O)N1Br`, for which the call in assay [1] was inactive. The same measure, in the same setting: the same measure for `CCCCCCCCCC(=O)OC`: “inactive”; for `O=CCc1ccccc1`: “inactive”. On the same count and under the same terms, as for `C=Cc1ccc(C)cc1`, the entry is “inactive”. With `CCCCCCCCCCCCCC(=O)OCC(O)CO` (configuration not stated), the call in assay [1] and in assay [2] was inactive.

Regarding `Cc1cc(=O)oc2cc(N(C)C)ccc12`, the call in assay [1] was inactive. For the same molecule, the AC50 in assay [2] was 0.177 µM (active).

Regarding `O=C1OC[C@H](Cc2cccc(O)c2)[C@H]1Cc1cccc(O)c1`, in assay [3], the molecule was classed as inactive. Besides, the AC50 in assay [2] is 8.21 µM (active). `OC[C@H]1O[C@@H]2O[C@H]3[C@H](O)[C@@H](O)[C@@H](O[C@H]4[C@H](O)[C@@H](O)[C@@H](O[C@H]5[C@H](O)[C@@H](O)[C@@H](O[C@H]6[C@H](O)[C@@H](O)[C@@H](O[C@H]7[C@H](O)[C@@H](O)[C@@H](O[C@H]8[C@H](O)[C@@H](O)[C@@H](O[C@H]9[C@H](O)[C@@H](O)[C@@H](O[C@H]1[C@H](O)[C@H]2O)O[C@@H]9CO)O[C@@H]8CO)O[C@@H]7CO)O[C@@H]6CO)O[C@@H]5CO)O[C@@H]4CO)O[C@@H]3CO`: the molecule was classed as inactive in assay [1] and in assay [2].

In the case of `CS(C)=O`, the call in assay [1] and in assay [2] was inactive. Regarding `CC(C=O)Cc1ccc(C(C)(C)C)cc1` (configuration not stated), the molecule was called inactive in assay [1] and in assay [2]. On to `CCCCCCC(CO)CCCC` (configuration not stated), for which the outcome in assay [1] and in assay [2] was inactive. `CCC1(C)NC(=O)NC1=O` (configuration not stated): the call in assay [1] and in assay [2] was inactive. Take `O=C(CC(=O)c1ccccc1)c1ccccc1`: in assay [2], the outcome was inactive. As for `CCCCOC(=O)CCCCCCCC(=O)OCCCC`, the call in assay [1] and in assay [2] was inactive. `CC(C)CCCCCCc1ccc(OCCOCCO)cc1`: the call in assay [1] and in assay [2] was inactive. As for `BrCc1cccc(Oc2ccccc2)c1`, the result in assay [1] and in assay [2] was inactive.

Take `CCCCCCCCCCCC(=O)OCC(O)CO` (configuration not stated): the result in assay [2] was inactive.

Take `CCCCCC(C)=O`: the molecule was called inactive in assay [1] and in assay [2]. With `CCCCC1CCC(O)CC1` (configuration not stated), the molecule was classed as inactive in assay [1] and in assay [2]. For the molecule `O=C1NC2NC(=O)NC2N1` (configuration not stated), the outcome in assay [1] and in assay [2] was inactive.

With `CC1CC(O)CC(C)(C)C1` (configuration not stated), the outcome in assay [1] and in assay [2] was inactive. Turning to `CCCC(C)=O`, the molecule was classed as inactive in assay [1] and in assay [2]. On to `CC(=O)O[C@@H]1CC2CCC1(C)C2(C)C` (some centres not stated), for which the call in assay [1] and in assay [2] was inactive.

On to `CCCCCCCC/C=C\CCCCCCCC(=O)OCC`, for which the molecule was called inactive in assay [1] and in assay [2]. For `OCCc1ccccc1`, the call in assay [1] and in assay [2] was inactive. As to `C=C1C[C@]23C[C@@]1(O)CC[C@H]2[C@@]12C=C[C@H](O)[C@@](C)(C(=O)O1)[C@H]2[C@@H]3C(=O)O`, in assay [2], the result was inactive. On to `O=[N+]([O-])c1ccc(O)cc1C(F)(F)F`, for which the concentration at half-maximal activity (AC50) in assay [1] is 12.3 µM (active); in assay [2], 12.9 µM (active). As for `OCC(O)c1ccccc1` (configuration not stated), the molecule was classed as inactive in assay [1] and in assay [2]. Turning to `C=CC(=O)OCCCC`, the outcome in assay [1] and in assay [2] was inactive. For `Clc1ccc(C(c2ccccc2Cl)C(Cl)Cl)cc1` (configuration not stated), the result in assay [1] and in assay [2] was inactive. `C=C[Si]1(C)O[Si](C)(C=C)O[Si](C)(C=C)O[Si](C)(C=C)O1` (configuration not stated): the molecule was called inactive in assay [2]. With `CCCCCCCC(=O)OCC(O)CO` (configuration not stated), the molecule was classed as inactive in assay [1] and in assay [2]. As for `CC(C)c1ccccc1O`, in assay [2], the molecule was called inactive. Consider `O=C(c1ccccc1)C(O)c1ccccc1` (configuration not stated), for which the outcome in assay [2] was inactive. Consider `C#CC(C)(O)CC(C)C` (configuration not stated), for which the molecule was called inactive in assay [1] and in assay [2]. On to `CCCOCCO`, for which the molecule was classed as inactive in assay [1] and in assay [2]. For the molecule `Cc1ccc(S(N)(=O)=O)cc1`, in assay [2], the molecule was classed as inactive. The same measure, in the same setting: the same measure for `ON=C1CCCCC1`: “inactive”. On to `C[Si](C)(C)O[Si](C)(C)C`, for which the molecule was called inactive in assay [1] and in assay [2]. For the molecule `CCCC(=O)OC(C)(C)Cc1ccccc1`, the molecule was classed as inactive in assay [1] and in assay [2].

On to `CC(=O)O[C@H]1C[C@@H]2CC[C@@]1(C)C2(C)C`, for which the result in assay [2] was inactive.

In the case of `CCCCC(CC)COC(C)=O` (configuration not stated), in assay [2], the outcome was inactive. Same read-out and setting: as for `COC(=O)c1ccc(C)cc1C1=NC(C)(C(C)C)C(=O)N1` (configuration not stated) (tested in a mixture with another compound), the entry is “inactive”.
